Reference: PubChem BioAssay (NCI)
This is part of a sample that, as a whole, favours compounds with a hit. Of some 83,000 tested, about 20% had one in any assay.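 Each cell line was grown in a 96-well plate and treated with one concentration of compound for 48 hours. Values below 10 were considered active.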 Unmarked numbers belong to inactive results. Active and inactive are the calls of the source.

Tests used:
Experiment in all cases: NCI-60 one-dose screen, 48 h (100 = growth as untreated, 0 = no growth, -100 = all killed)
Conditions in all cases: 10 µM
[1] = tested on: SK-MEL-2 melanoma
[2] = tested on: EKVX NSCLC
[3] = tested on: UO-31 renal
[4] = tested on: TK-10 renal
[5] = tested on: ACHN renal
[6] = tested on: CAKI-1 renal
[7] = tested on: A498 renal
[8] = tested on: CCRF-CEM leukemia
[9] = tested on: MOLT-4 leukemia
[10] = tested on: SR leukemia
[11] = tested on: RPMI-8226 leukemia
[12] = tested on: OVCAR-8 ovarian
[13] = tested on: OVCAR-5 ovarian
[14] = tested on: OVCAR-4 ovarian
[15] = tested on: SK-OV-3 ovarian
[16] = tested on: OVCAR-3 ovarian
[17] = tested on: HS 578T breast
[18] = tested on: NCI/ADR-RES ovarian
[19] = tested on: IGROV1 ovarian

| Compound | growth [1] | growth [2] | growth [3] | growth [4] | growth [5] | growth [6] | growth [7] | growth [8] | growth [9] | growth [10] | growth [11] | growth [12] | growth [13] | growth [14] | growth [15] | growth [16] | growth [17] | growth [18] | growth [19] |
| --- | --- | --- | --- | --- | --- | --- | --- | --- | --- | --- | --- | --- | --- | --- | --- | --- | --- | --- | --- |
| CCn1nc(-c2ccccn2)c2cccnc2c1=S | 88.2% | 59.9% | 77.3% | 89.9% | 89.4% | 86.6% | 99.2% | 31.5% | 57.5% | 61.6% | 55.2% | 79.5% | 97% | 26.5% | 94.7% | 15.4% | 96.6% | 91.5% | – |
| Cc1nc2ccc(-n3c(-c4ccc(Cl)cc4)nc4ccccc4c3=O)cc2n1Cc1ccccc1 | 96.5% | 90.1% | 59% | 111% | 91.9% | 81.3% | 89.7% | 80.2% | 84.1% | 86.7% | 64.6% | 93.4% | 118% | 90.7% | 87.3% | 99.6% | 101% | 94.9% | – |
| O=C(NCCc1nccs1)c1cnc2c(S)cccc2c1 | 22.6% | 16.3% | 12.9% | 38.5% | 29% | 19% | -2.06% (active) | 15.4% | 15.1% | 14.6% | 26.2% | 29.3% | 75.2% | 27.1% | 20.1% | 5.69% (active) | 21.5% | 5.32% (active) | – |
| O=S(=O)(NC1c2ccccc2Oc2ccccc21)c1ccccc1 | 94% | 102% | 81.9% | 86.4% | 84.5% | 90.1% | 92.2% | 61.8% | 88.1% | 58.3% | 94.1% | 88.8% | 101% | 88.6% | 99.6% | 97.6% | – | 90.9% | 97.3% |
| c1ccc(CNc2nc(Nc3ccc(-c4nc5ccccc5[nH]4)cc3)c3cn[nH]c3n2)cc1 | -59.2% (active) | 18% | 29.9% | 20.4% | -5.37% (active) | 7.33% (active) | 27.6% | – | -39.7% (active) | -13.8% (active) | 2.15% (active) | -12.5% (active) | 41.1% | 25.7% | 10.8% | -38.1% (active) | – | 6.33% (active) | 36.2% |
| NC1CCC(Nc2nc(NCc3ccc(-c4cccs4)nc3)c3ncn(C4CCCC4)c3n2)CC1 (stereo not given) | -76.8% (active) | -17% (active) | 9.49% (active) | 5.89% (active) | -3.38% (active) | 15.3% | -78.5% (active) | -2.89% (active) | -16.3% (active) | -33.2% (active) | -20.5% (active) | – | 22.6% | 5.74% (active) | 4.04% (active) | 2.56% (active) | 6.97% (active) | 38.1% | 8.26% (active) |
| N#Cc1ccc(-n2cnc(NC(=O)[C@H]3CCN(C#N)C3)c2)cc1 | -31.7% (active) | 20.4% | – | 21.1% | 11.8% | 34.9% | -18.4% (active) | – | 9.28% (active) | 6.48% (active) | 16.2% | 15.5% | 23.8% | 28.9% | 62.5% | 11.4% | 19.2% | 36.6% | 20.8% |
| COc1cc(C2=Nc3c/c(=C\c4c(O)[nH]c5ccc(Cl)cc45)ccc3=N2)cc(OC)c1OC | 31.1% | 77.7% | 35.5% | 35% | 73.2% | 50.4% | 93.4% | – | 10.3% | -18% (active) | 16.3% | -71.4% (active) | – | -83.1% (active) | 85.7% | 17.3% | -43.3% (active) | 52.2% | 49% |
| CCC(OC(=O)CC(C)C)c1ccccc1 (stereo not given) | 100% | 99.4% | 95.1% | 91.1% | 104% | 97.9% | 102% | 104% | 98.1% | 101% | 105% | 93.4% | – | 112% | 102% | 107% | 104% | 98.8% | 111% |
| CCOC(=O)Nc1ccc2c(c1)C(=O)N(CCOC)c1ccccc1O2 | 39.9% | 45.4% | 62.2% | 58.7% | 48.1% | 38.7% | 4.67% (active) | 20.6% | 35% | 17.5% | 22.2% | 52.8% | – | 62.1% | 37.3% | 8.46% (active) | 44.4% | 24.1% | 57.8% |
| N#CN1CC[C@H](C(=O)Nc2ncc(-c3ccncc3)s2)C1 | -36.1% (active) | 1.46% (active) | 8.4% (active) | -24.9% (active) | – | 10% | -49.4% (active) | 7.15% (active) | -20.4% (active) | 1.53% (active) | 7.02% (active) | 2.72% (active) | 5.32% (active) | 3.57% (active) | 2.96% (active) | -22.1% (active) | 2.54% (active) | 5.43% (active) | 12.5% |
| Cc1ccc2oc(=O)cc(/C(=C3/C=CC=N3)c3ccc[nH]3)c2c1 | 2.71% (active) | 16.5% | 5.2% (active) | 1.86% (active) | – | 3.96% (active) | -9.36% (active) | 10.4% | -3.84% (active) | -9.31% (active) | -16.9% (active) | -20.2% (active) | 21.1% | 28% | -16% (active) | -23.3% (active) | 12.9% | 0.0095% (active) | 16.6% |
| CCCCn1c(=O)[nH]c(N)c(C(c2ccc(Cl)cc2)c2c(N)[nH]c(=O)n(CCCC)c2=O)c1=O | 6.4% (active) | 48.6% | 95.4% | 50.7% | – | 90.7% | 89.3% | 16.7% | -11.8% (active) | 24.2% | 25.5% | 46.7% | 87.8% | 42.7% | 56.5% | 27.2% | 50.6% | 103% | 46% |
| CS(=O)(=O)Nc1ccc([N+](=O)[O-])cc1Oc1ccccc1 | 125% | 87.6% | 81.5% | 117% | – | 78.7% | 92% | 85.5% | 84.8% | 87% | 83.2% | – | – | 97% | 97.3% | 95.4% | 98.2% | 96.8% | 106% |
| O=[N+]([O-])c1ccc(Br)o1 | 94.4% | 101% | 90% | 96.4% | 100% | 98.3% | 102% | – | 106% | 108% | 106% | 108% | 95.4% | 122% | 104% | 111% | 113% | 99.5% | – |
| CCCCCc1cc[n+](CC(=O)c2ccc(Cl)cc2)cc1 | 109% | 93.1% | 91.2% | 98.4% | 99% | 92.5% | 63.1% | 102% | 92.7% | 86% | 91.5% | – | 71.4% | 96.3% | 99.1% | 59.8% | 95.9% | 99.7% | 86.5% |
| CN(C1c2ccccc2Oc2ccccc21)S(=O)(=O)c1cc(Cl)ccc1Cl | 42.9% | 57.7% | 49.5% | 69% | – | 54.2% | 20.9% | 42.7% | 43.3% | 12.8% | 67.3% | 65.8% | 84.4% | 69.2% | 54.5% | 19.4% | 76.2% | 51.9% | 53.8% |
